The source made the active and inactive calls. Entries that show only a call come without a potency. Calls come from the whole dose curve.
The compounds below were run against Acetylcholinesterase (Homo sapiens) (UniProt P22303) (assay: Acetylcholinesterase (AChE) small molecule antagonists: enzyme-based qHTS assay (AID 1347397; note: nearly all actives have a fitted effect of over 55% in size)). Conditions: Potency: AChE enzyme activity inhibition; outcome: AChE enzyme activity inhibition; series mostly up to 115 µM.
Sequence of Acetylcholinesterase (Homo sapiens) (P22303 whole entry, looked up): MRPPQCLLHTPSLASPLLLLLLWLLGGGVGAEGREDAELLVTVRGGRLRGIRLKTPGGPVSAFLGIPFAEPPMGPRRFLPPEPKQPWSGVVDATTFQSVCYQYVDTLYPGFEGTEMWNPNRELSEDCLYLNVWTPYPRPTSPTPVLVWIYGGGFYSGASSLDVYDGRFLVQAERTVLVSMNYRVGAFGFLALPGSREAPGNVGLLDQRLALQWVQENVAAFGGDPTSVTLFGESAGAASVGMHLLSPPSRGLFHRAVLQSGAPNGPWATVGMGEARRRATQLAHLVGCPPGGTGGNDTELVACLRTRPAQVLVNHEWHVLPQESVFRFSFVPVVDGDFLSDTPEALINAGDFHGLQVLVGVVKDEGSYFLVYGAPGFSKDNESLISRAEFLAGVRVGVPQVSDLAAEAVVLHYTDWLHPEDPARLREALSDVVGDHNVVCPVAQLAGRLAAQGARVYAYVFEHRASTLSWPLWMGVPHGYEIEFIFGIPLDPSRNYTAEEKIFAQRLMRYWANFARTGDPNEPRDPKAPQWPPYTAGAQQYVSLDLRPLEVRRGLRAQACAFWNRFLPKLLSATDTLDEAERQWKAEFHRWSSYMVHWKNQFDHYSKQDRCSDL
How it was run: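 Compound or DMSO vehicle was pin-transferred onto recombinant human AChE (50 mU/mL as dispensed) and left 30 min at room temperature. Acetylthiocholine with DTNB then started the reaction, read colorimetrically 10 min later.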
Cc1cccc(C(=O)O)c1O was tested, and the Potency was “inactive”. In the case of CCOCCOCCOCC, the Potency is reported as “inactive”. In the case of CC(C)=CC(=O)C=C(C)C, the Potency is reported as “inactive”. CNCCCC12CCC(c3ccccc31)c1ccccc12 was tested, and the Potency was “inactive”. In the case of CC(=O)O[Si](C)(OC(C)=O)OC(C)=O, the Potency is reported as “inactive”. CC/C=C\CCOC(=O)c1ccccc1O was tested, and the Potency was “inactive”. In the case of CC(C)(Oc1ccc(Cl)cc1)C(=O)O, the Potency is reported as “inactive”. For CCOC(=O)CC(=O)OCC, the Potency was “inactive”. CC1=CC(C)C(C=O)C(C)C1 (stereo not given) was tested, and the Potency was “inactive”. Cc1ccccc1C(=O)Nc1ccc(C(=O)N2CCCC(N(C)C)c3ccccc32)cc1 (stereo not given) was tested, and the Potency was “inactive”. C1=Cc2ccccc2C1 was tested, and the Potency was “inactive”. For CCOC(=O)C1=NOC(c2ccccc2)(c2ccccc2)C1, the Potency was “inactive”. CCCCCCc1ccc(-c2ccc(C#N)cc2)cc1 was tested, and the Potency was “inactive”. CC/C=C\C/C=C\C/C=C\CCCCCCCC(=O)OCC was tested, and the Potency was “inactive”. For O=C(O)c1ccccc1Cl, the Potency was “inactive”. In the case of Cc1ccc(C(C)C)cc2c(C)ccc1-2, the Potency is reported as “inactive”. With C=C(C)C(=O)OCCO the Potency was “inactive”. With O=c1[nH][nH]c2ccccc12 the Potency was “inactive”. CC1CCC(C(C)CS)CC1S (stereo not given) was tested, and the Potency was “inactive”. In the case of O=C1c2ccccc2C(=O)N1CCl, the Potency is reported as “inactive”. In the case of Oc1ccccc1O, the Potency is reported as “inactive”. For CCN1CN(CC)CN(CC)C1, the Potency was “inactive”. In the case of CC1=NN(c2ccc(S(=O)(=O)O)cc2)C(=O)C1, the Potency is reported as “inactive”. CC/C=C(\C(=O)N[C@@H]1C(=O)N2C(C(=O)OCOC(=O)C(C)(C)C)=C(COC(N)=O)CS[C@H]12)c1csc(N)n1 was tested, and the Potency was “inactive”. For CCOc1ccc(OCC)c(Cl)c1, the Potency was “inactive”. CCCCCCCCCCO[C@@H]1O[C@H](CO)[C@@H](O)[C@H](O)[C@H]1O was tested, and the Potency was “inactive”. In the case of CCN(CC)CCSC(=O)C(c1ccccc1)c1ccccc1, the Potency is reported as “inactive”. For O=[N+]([O-])c1cc[n+]([O-])cc1, the Potency was “inactive”. In the case of O=C(O)C(=O)O, the Potency is reported as “inactive”. With CC(C#N)(CCC(=O)O)N=NC(C)(C#N)CCC(=O)O (stereo not given) the Potency was “inactive”. In the case of O=C(O)CCCCCCCCC(=O)O, the Potency is reported as “inactive”. With CCN(CC)CC1CCCCN1CC(=O)N1c2ccccc2C(=O)Nc2cccnc21 (stereo not given) the Potency was “inactive”. For CCc1occc(=O)c1O, the Potency was “inactive”. O=[N+]([O-])c1ccc(O)cc1 was tested, and the Potency was “inactive”. In the case of CCc1ncc(C)[nH]1, the Potency is reported as “inactive”. In the case of Oc1cc2ccccc2cc1O, the Potency is reported as “inactive”. With O=C(O)c1cc(O)c(O)c(O)c1 the Potency was “inactive”. With CCOC(=O)/C=C\C(=O)OCC the Potency was “inactive”. For C=C(C)c1cccc(C(C)(C)N=C=O)c1, the Potency was “inactive”. For CCCCCCCCNC, the Potency was “inactive”.

From PubChem BioAssay (Tox21)
